Results: ChEMBL document CHEMBL3988442, “University of Dundee, Small-Polar-MMV Screening Library” (2021)

The compounds below were run against Shiga toxin 2 (Escherichia coli O157:H7) (UniProt P09385+P09386) (assay: E. coli 0.157:H7 Shiga Toxin SOP - stx2 screening assay). Settings: 30 µM.
Format: functional
Design: scale not given: direction of the effect not stated beside the values
In the case of `COCC1Cn2nnc(-c3cnn(C)c3)c2CN1Cc1ccc(C)s1` (configuration not stated), the Percent Effect was -7.17%.
With `CCOc1ccccc1-c1noc(CN2CCCC(O)C2)n1` (configuration not stated) the Percent Effect was 2.11%.
Compound `CCNC(=O)[C@@H]1C[C@@H](NC(=O)Cc2ccncc2)CN1Cc1ccsc1` has a Percent Effect of -0.12%.
Compound `COCCCN(CCOC)C(=O)Nc1ccccc1Br` has a Percent Effect of -6.69%.
`Cc1nc(C)n(C2CCCN(C(=O)CCc3ccncc3)C2)n1` (configuration not stated) was tested, and the Percent Effect was 11.7%.
For `O=C1CO[C@@H]2CN(CC3CCOCC3)C[C@H]2N1CC1CC1`, the Percent Effect was 5.99%.
For `COc1ccccc1CC1CCCN(CC(=O)N2CCOCC2)C1` (configuration not stated), the Percent Effect was 16.7%.
